An excerpt weighted towards active compounds, which were near 4.7% of everything screened.
ATG4B inhibitor: ATG4B protease inhibitors, primary screen, biochemical, fluorescence, uHTS. Cysteine protease ATG4B (Homo sapiens), Q9Y4P1. ATG4B cleavage of LC3-PLA2, NBD-HPC fluorescence, 1 h. inhibition, % at 8.33 µM. hit rate 0.51% among 340,000; in the data active = inhibition above about 40%
Target sequence (Q9Y4P1 whole entry, looked up): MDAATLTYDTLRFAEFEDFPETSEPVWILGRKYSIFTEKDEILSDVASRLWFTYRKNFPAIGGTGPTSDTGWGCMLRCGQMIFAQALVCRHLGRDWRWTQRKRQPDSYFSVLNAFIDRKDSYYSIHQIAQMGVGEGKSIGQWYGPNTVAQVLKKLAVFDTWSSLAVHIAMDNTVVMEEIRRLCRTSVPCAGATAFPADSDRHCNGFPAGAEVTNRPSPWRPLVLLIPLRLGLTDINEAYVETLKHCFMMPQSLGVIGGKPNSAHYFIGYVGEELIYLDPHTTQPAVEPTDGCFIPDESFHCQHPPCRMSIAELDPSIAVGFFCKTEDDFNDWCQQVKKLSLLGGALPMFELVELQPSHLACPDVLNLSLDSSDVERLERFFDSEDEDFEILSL
tim23-1 inh: growth inhibitors of tim23-1 mutant yeast, primary screen, luminescence, uHTS; hit rate 1.3% among 330,000; S. cerevisiae tim23-1 growth, BacTiter-Glo luminescence, 24 h; inhibition, % at 20 µM;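 active = growth inhibition of the mutant yeast at or above 50%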;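 note: temperature-sensitive mutant grown at 25 °C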
PfHsp90 yeast 2: growth inhibition of PfHsp90-expressing yeast, primary screen, antimalarial PfHsp90 inhibitor project, S. cerevisiae, BacTiter-Glo luminescence, single point, set 2. BacTiter-Glo ATP, 48 h; yeast lacking PDR1 and PDR3 efflux regulators. inhibition, % at 9.4 µM. hit rate 0.32% among 310,000;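 active = every replicate shows inhibition above about 80%, whatever the replicate mean, limit read from the data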
TIM10 inh: growth inhibitors of isogenic TIM10 control yeast, primary screen, counter-screen for tim10-1 yeast inhibitor project, luminescence, uHTS; inhibition, % at 10 µM; S. cerevisiae TIM10 strain growth, BacTiter-Glo luminescence, 24 h; AID 463195, 2010; hit rate 1.4% among 330,000;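 active = inhibition of 40% or more at the single tested concentration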;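 note: wild-type TIM10 isogenic control strain grown at permissive 25 °C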
tim10-1 inh: growth inhibitors of tim10-1 mutant yeast, primary screen, luminescence, uHTS. inhibition, % at 20 µM. hit rate 2.2% among 330,000. S. cerevisiae tim10-1 ts strain growth, BacTiter-Glo, 24 h;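 active = inhibition of at least 40%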;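 note: mutant grown at 25 °C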
SKKanGAS inh: S. pyogenes SKKanGAS growth inhibitors in kanamycin, primary screen, streptokinase expression inhibitor project, SKKanGAS strain, BacTiter-Glo luminescence; inhibition, % at 7.5 µM; hit rate 1.3% among 300,000; 6 h; AID 1662, 2009;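 active = mean replicate score, as percent of positive control median, at least 50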;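 note: strain carries kanamycin resistance gene driven by streptokinase promoter and grows in 40 µg/ml kanamycin; loss of luminescence reflects streptokinase promoter inhibition or plain growth inhibition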
ATG4B confirm: ATG4B protease inhibitors, retest, confirmation, biochemical, fluorescence, single concentration. shares compounds with ATG4B inhibitor. inhibition, % at 8.33 µM. hit rate 92% among 320. ATG4B protease fluorescent substrate cleavage assay; in the data active = inhibition above about 39%
PLA2 ctr: PLA2 enzyme inhibition, counter-screen for ATG4B inhibitor project, biochemical, single concentration, uHTS hits | shares compounds with ATG4B inhibitor | purified PLA2, NBD-C6-HPC fluorescence, 45 min | inhibition, % at 8.33 µM | hit rate 66% among 1,600 | AID 588402, 2011; in the data active = inhibition above about 50%
Target sequence (P04054 whole entry, looked up): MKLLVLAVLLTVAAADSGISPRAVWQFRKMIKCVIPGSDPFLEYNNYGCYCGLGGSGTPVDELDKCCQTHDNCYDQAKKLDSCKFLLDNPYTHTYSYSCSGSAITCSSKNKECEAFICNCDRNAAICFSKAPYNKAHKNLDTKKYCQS
Hits are given with their value; - = inactive; ? = inconclusive; . = not tested or not shown.

SMILES	ATG4B inhibitor	tim23-1 inh	PfHsp90 yeast 2	TIM10 inh	tim10-1 inh	SKKanGAS inh	PLA2 ctr	others
C[C@H]1c2cccc(O)c2C(O)=C2C(=O)[C@]3(O)C(O)=C(C(N)=O)C(=O)[C@@H](N(C)C)[C@@H]3[C@@H](O)[C@@H]21	40	-	-	-	-	97	-	ATG4B confirm=66
Cc1ccc(S(=O)(=O)N(Cc2ccccc2)Cc2ccco2)cc1	44.3	-	-	-	-	-	55.9
N=C1/C(=C/c2cccs2)C(=O)N=C2SN=C(SCc3ccccc3)N12	50	-	-	-	-	81	62
O=C(COc1ccc(Cl)cc1Cl)Nc1cccc(-c2ccc(N3CCOCC3)nn2)c1	-	-	-	-	-	-	.
COc1cc([N+](=O)[O-])ccc1NC(=S)NNC(=O)c1ccc2c(c1)OCO2	-	-	-	-	-	-	.
CC(=O)NCCC(=O)Nc1nc2ccc(Oc3ccccc3)cc2s1	-	-	-	-	-	-	.
C/C(=N\NC(=S)NCCc1ccccc1)c1cccc(Br)c1	-	-	-	-	-	-	.
O=C1[C@H](Cc2ccccc2)NCC=CC[C@@H](c2ccc(Cl)cc2)N1Cc1ccc(Cl)cc1	-	.	-	.	.	.	.
CCN1C(=O)[C@H]2[C@@H](c3ccc(OC)cc3)N3C(=O)CN(Cc4ccccc4)C(=O)[C@@]3(Cc3ccccc3)[C@H]2C1=O	-	-	-	-	-	-	.
O=C(NN1C(=O)/C(=C/C=C/c2ccco2)SC1=S)c1ccncc1	53.6	-	.	-	-	-	-	ATG4B confirm=64.6
COC(=O)CSc1nc2cc(Cl)ccc2c(=O)n1C1CCCC1	45.9	-	-	-	-	-	-	ATG4B confirm=60.6
CC(C)CC1(C)CNC(=O)NC1	-	.	-	.	.	.	.
FC(F)(F)c1cccc(NC(=S)NNC(=S)NCc2ccccc2)c1	42	-	-	-	-	-	-
O=C(Nc1ccccc1N1CCN(c2ccccc2)CC1)c1ccccc1	44	-	-	-	-	-	-	ATG4B confirm=62
O=c1[nH]c(Nc2ccccc2)cc2ccccc12	-	-	-	-	-	-	-	ATG4B confirm=75.3
O=C(NCC(=O)N1CCN(S(=O)(=O)c2ccccc2F)CC1)c1ccc2ccccc2c1	-	-	-	-	-	-	.
Cc1cccc(OCC(=O)Nc2ccccc2-c2ccccc2)c1	45.1	.	-	.	.	-	-	ATG4B confirm=63.9
O=c1/c(=C\c2cc([N+](=O)[O-])cc([N+](=O)[O-])c2O)sc2nc3ccccc3n12	59.2	-	-	-	-	.	69.4
COc1ccc(C)cc1S(=O)(=O)N(CC(=O)Nc1cccc([N+](=O)[O-])c1)c1cc(C)cc(C)c1	82.8	-	-	-	-	-	85.6
O=C(O)c1ccc(S(=O)(=O)N(Cc2ccccc2)C2CCCCC2)cc1	-	-	-	-	-	-	.
CCOc1ccc(C(=O)C2CCN(CC(=O)Nc3ccccc3N3CCOCC3)CC2)cc1	44.0	-	-	-	-	-	-	ATG4B confirm=65.3
Oc1ccc(-c2csc(Nc3ccc4c(c3)OCO4)n2)c(O)c1	42.4	.	-	.	.	.	59.3
O=C(NCc1ccccc1Cl)c1cccc(NC(=O)c2ccccc2)c1	48.0	-	-	-	-	-	52.8
CC(NC(=O)c1c(O)c2ccccc2n(C)c1=O)c1ccccc1 (stereo unspecified)	-	-	-	-	-	-	.
Cc1cc2nn(-c3cccc4ccccc34)nc2cc1N	-	-	-	-	-	-	.
SMILES	ATG4B inhibitor	tim23-1 inh	PfHsp90 yeast 2	TIM10 inh	tim10-1 inh	SKKanGAS inh	PLA2 ctr	others
Cc1ccc(C(=O)Cn2cncn2)cc1	-	-	-	-	-	-	.
N=C1SC(c2ccccc2)C(=O)N1c1ncc(Cc2ccccc2)s1 (stereo unspecified)	55.5	-	-	-	-	97.2	-
O=C1[C@H](Cc2ccccc2)NCC=CC[C@H](c2ccc(Cl)cc2)N1Cc1ccccc1	56.6	.	-	.	.	.	69.6
CCCCn1c(N)c(N(CCOC)C(=O)COC(=O)COc2cc(C)c(Cl)cc2C(C)C)c(=O)[nH]c1=O	51.2	-	-	-	-	-	57.9
Oc1ccc(N=Nc2nc(-c3ccccc3)c(-c3ccccc3)[nH]2)cc1	48.1	-	100.0	-	-	-	-	ATG4B confirm=67.5
C/C(CC(=O)Nc1c(C)cc(C)cc1C)=N\NC(=O)Cc1ccccc1	-	-	-	-	-	-	.
Fc1ccc(CNC(=S)Nc2ccc(Cl)cc2)cc1	43	-	-	-	-	-	52
Fc1ccc(CNC(=S)NCc2ccccc2)cc1	43	-	.	-	-	-	-	ATG4B confirm=71
O=c1cc(-c2c(F)c(F)c(F)c(F)c2F)oc2ccccc12	-	-	-	-	-	-	.
S=C(NCCc1ccccc1)NCc1cccc(Cl)c1	84.2	-	-	-	-	-	90.1
Cc1ccc(S(=O)(=O)N(CC(=O)Nc2cccc([N+](=O)[O-])c2)C2CCCCC2)cc1	44.7	-	-	-	-	-	51.4
O=S(=O)(c1cccc(C(F)(F)F)c1)N1CCN(C(=S)NCc2ccco2)CC1	-	-	-	-	-	-	.
C=CCN(CC=C)CCCOc1ccccc1C(=O)OC	-	-	-	-	-	-	.
O=C1OC(c2cccs2)=N/C1=C\c1ccc(-c2cccc(Cl)c2)o1	70.6	-	-	-	-	-	-	ATG4B confirm=54.8
O=C(CCSCc1cccc(Cl)c1)NCCc1ccc(Cl)cc1	43.6	-	-	-	-	-	-
O=C1/C(=C\c2ccccc2)CN(C(=O)CCN2CCCCC2)C/C1=C/c1ccccc1	-	.	-	.	.	.	.
Fc1cccc(NC(=S)NNc2c3ccccc3nc3ccccc23)c1	-	.	-	.	.	-	.
CCCc1nnc(SCC(=O)Nc2ccc(OCC)cc2)n1N	-	-	-	-	-	-	.
Cc1cc([N+](=O)[O-])nn1CCCC(=O)Nc1cc(Oc2ccc(F)cc2)cc([N+](=O)[O-])c1	61	-	-	-	-	-	62
CCc1ccc2c(c1)c(N=NC1=NC(=O)CS1)c(O)n2CC	-	-	-	-	-	?	.
CCOC(=O)c1ccc(NC(=O)NCc2ccccc2)cc1	49.2	-	-	-	-	-	55.8
